{"source": "PubChem BioAssay (Tox21)", "note": "Results filed as inconclusive are left out. Values without a mark were called inactive. Active and inactive are the calls of the source. Calls come from the whole dose curve; as a rule, active = well fitted activation curve with a large enough effect in the repeat runs; inconclusive = weak or mixed curves; inactive = no such curve, though single readings can be large or run the other way. % is set by controls: 0 for no effect and ±100 for the full control effect; potency is the fitted concentration of half-maximal effect.", "data": [{"biological_target": "Nuclear receptor subfamily 1 group I member 2 (Rattus norvegicus) (UniProt Q9R1A7)", "sequence (Q9R1A7 whole entry, looked up)": "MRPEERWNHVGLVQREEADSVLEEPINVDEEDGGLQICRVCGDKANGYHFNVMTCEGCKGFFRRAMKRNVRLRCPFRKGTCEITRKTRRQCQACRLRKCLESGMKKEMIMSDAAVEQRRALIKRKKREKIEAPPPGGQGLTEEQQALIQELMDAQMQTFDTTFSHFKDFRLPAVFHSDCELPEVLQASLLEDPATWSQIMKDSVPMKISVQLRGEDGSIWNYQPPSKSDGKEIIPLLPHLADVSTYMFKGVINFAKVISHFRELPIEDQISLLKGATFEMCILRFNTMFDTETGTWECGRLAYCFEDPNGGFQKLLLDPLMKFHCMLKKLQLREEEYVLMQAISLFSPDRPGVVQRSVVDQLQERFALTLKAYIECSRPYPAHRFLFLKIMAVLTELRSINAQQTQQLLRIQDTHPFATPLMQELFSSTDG", "assay": "Rat pregnane X receptor (rPXR) activation by small molecules, qHTS assay (AID 1346983); note: nearly all actives have a fitted effect of over 20% in size", "conditions": "rPXR luciferase reporter cells, One-Glo luminescence, 24 h; max activation: stronger effect = higher value", "excerpt": "National Center for Advancing Translational Sciences [NCATS] NIH Chemical Genomics Center [NCGC] U.S. Environmental Protection Agency [EPA] National Institutes of Environmental Health Sciences [NIEHS] National Toxicology Program [NTP] Assay overview: The Pregnane X receptor (PXR), a ligand activated nuclear receptor plays a critical role in the regulation of genes involved in drug metabolism and transporters. PXR binds xenobiotics and when compounds interact with PXR produces enhanced expression of CYP3A genes. In humans PXR activation and CYP3A4 induction can be problematic due to their interactions with co-medicated drugs and decrease their efficacy or increase their own metabolism. However, there are known species-specific differences with regard to PXR activation that should be taken into account when animal PXR data are extrapolated to humans. A cell based rat PXR (rPXR) assay (developed by Puracyp, Inc., CA) was used to assess the activation of rPXR.\nAssay Protocol Summary: rPXR cells were dispensed at 2,000 per well in 5uL of assay medium into white, solid-bottom 1536-well plates using a Multidrop Combi dispenser (Thermo Scientific). The assay plates were incubated at 37 C for 5hr before transferring 23 nL of test compounds dissolved in DMSO and positive control via Pintool station (Wako). The assay plates were incubated at 37 C for 24 hr. Then 5ul One-Glo assay reagent (Promega) was added to each plate by a Flying Reagent Dispenser (FRD, Aurora Discovery) and following 30 min incubation at room temperature, luciferase activity was quantified on a ViewLux plate reader (Perkin Elmer).", "units": {"max activation": "%"}, "values": [{"smiles": "CCN(CC)C(C)C(=O)c1ccccc1", "note": "(stereo not given)", "max activation": -2.77}, {"smiles": "CC(C)(C)OC(=O)c1ncn2c1[C@@H]1CCCN1C(=O)c1c(Br)cccc1-2", "max activation": -1.76}, {"smiles": "CN1CCC(O)(c2ccc(F)cc2)C(C(=O)c2ccc(F)cc2)C1", "note": "(stereo not given)", "max activation": -0.751}, {"smiles": "O=C(O)c1ccc2[nH]cc(CCCCN3CC=C(c4ccccc4)CC3)c2c1", "max activation": -0.864}, {"smiles": "CC(=O)[C@H]1CC[C@H]2[C@@H]3CC[C@H]4C[C@H](O)CC[C@]4(C)[C@H]3C(=O)C[C@]12C", "Potency": "11.2 µM (active)"}, {"smiles": "CN1C[C@@H](NS(=O)(=O)N(C)C)C[C@@H]2c3cccc4c3c(cn4C)C[C@H]21", "Potency": "10 µM (active)"}, {"smiles": "O=C(CCCN1CCC(n2c(=O)[nH]c3ccccc32)CC1)c1ccc(F)cc1", "max activation": -1.58}, {"smiles": "CC(=O)Nc1cc([As](=O)(O)O)ccc1O", "max activation": -4.41}, {"smiles": "NC(=O)c1cc([N+](=O)[O-])cc([N+](=O)[O-])c1", "max activation": -0.752}, {"smiles": "COc1ccc2c(c1OC)CN1CCc3cc4c(cc3C1C2)OCO4", "note": "(stereo not given)", "max activation": 0.596}, {"smiles": "CCN(CC)CCOC(=O)C(C)(c1ccccc1)c1ccccc1", "max activation": 7.07}, {"smiles": "COc1cc2c(cc1OC)[C@@]13CCN4CC5=CCO[C@H]6CC(=O)N2[C@H]1[C@H]6[C@H]5C[C@H]43", "max activation": -4.15}, {"smiles": "C[C@@H]1CN(C2CCC(C#N)(c3ccc(F)cc3)CC2)CC[C@]1(C(=O)O)c1ccccc1", "note": "(stereo not given in full)", "max activation": -1.37}, {"smiles": "c1cc2c(c(N3CCNCC3)c1)OCCO2", "max activation": 6.77}, {"smiles": "Cc1ncsc1CCCl", "max activation": -0.969}, {"smiles": "CN1C(=S)CN=C(c2ccccc2)c2cc(Cl)ccc21", "max activation": -0.756}, {"smiles": "CCOC(=O)/C=C(C)/C=C/C[C@@H](C)CCCC(C)C", "max activation": -2.62}, {"smiles": "CC(C)(C)NCC(O)c1cc(Cl)c(N)c(Cl)c1", "note": "(stereo not given)", "max activation": -2.23}, {"smiles": "NC1=NC(=O)C(c2ccccc2)O1", "note": "(stereo not given)", "max activation": -2.64}, {"smiles": "CCS(=O)(=O)C(C)(C)S(=O)(=O)CC", "max activation": -0.861}, {"smiles": "CN(C)CCc1ccc(O)cc1", "max activation": -2.69}, {"smiles": "C#C[C@]1(O)C=C[C@H]2[C@@H]3CCC4=CC(=O)CC[C@@H]4[C@H]3CC[C@@]21CC", "max activation": -1.56}, {"smiles": "CCN(Cc1ccc(Cl)nc1)/C(=C/[N+](=O)[O-])NC", "max activation": -0.716}, {"smiles": "CCC1(c2ccccc2)C(=O)NC(=O)NC1=O", "max activation": -0.894}, {"smiles": "C[C@H]1CCC[C@H](O)CCCCCc2cc(O)cc(O)c2C(=O)O1", "max activation": -2.62}, {"smiles": "C[C@]12CC[C@H]3[C@@H](CC=C4C[C@@H](O)CC[C@@]43C)[C@@H]1CC[C@@H]2O", "max activation": -0.895}, {"smiles": "OC(c1ccccc1)(c1ccccc1)C1CCNCC1", "max activation": -4.65}, {"smiles": "[O]=[Cd]", "max activation": 0.414}, {"smiles": "CC(C)CC(N(C)C)C1(c2ccc(Cl)cc2)CCC1", "note": "(stereo not given)", "max activation": -2.56}, {"smiles": "O=C1OC(c2ccc(O)c(S(=O)(=O)O)c2)(c2ccc(O)c(S(=O)(=O)O)c2)c2c(Br)c(Br)c(Br)c(Br)c21", "max activation": -0.923}, {"smiles": "Cc1ncc2n1-c1ccc(Cl)cc1C(c1ccccc1F)=NC2", "max activation": 11.3}, {"smiles": "O=C1c2ccccc2C(=O)c2ccccc21", "max activation": 7.01}, {"smiles": "O=C1CN=C(c2ccccc2)c2cc([N+](=O)[O-])ccc2N1", "max activation": -2.6}, {"smiles": "COC(=O)C(c1ccccc1)C1CCCCN1", "note": "(stereo not given)", "max activation": -3.29}, {"smiles": "CN1CCN(C(=O)O[C@H]2c3nccnc3C(=O)N2c2ccc(Cl)cn2)CC1", "max activation": 2}]}]}
